The nature of experiment [1]: Nuclear factor erythroid 2-related factor 2/antioxidant responsive element (Nrf2/ARE) small molecule agonists: luciferase reporter gene qHTS assay in human keratinocytes (AID 1919969). Further: nearly all actives have a fitted effect of over 35% in size. Further: potency means the concentration at half of the fitted maximal effect. A general note: In a reporter assay the amount or activity of a reporter protein is the signal.
Experiment [2] concerns the target Gonadotropin-releasing hormone receptor (Homo sapiens) (UniProt P30968). Kind of experiment: Human gonadotropin-releasing hormone receptor (GnRHR) small molecule agonists, calcium flux assay in GnRHR-HEK293 cells (AID 1920063). Further: nearly all actives have a fitted effect of over 35% in size. A digest of the protocol: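 Intracellular calcium rise is the read-out: engineered human GnRHR HEK293 cells, dye-loaded, are exposed to DMSO-dissolved compounds and fluorescence at Ex/Em 480/540 is tracked for 3 min.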
(In general: Calcium assays in cells follow changes in intracellular calcium, usually with a dye or a luminescent sensor.)

Experiment [3] deals with KiSS-1 receptor (Homo sapiens) (UniProt Q969F8). Kind of experiment: Human kisspeptin (KISS1R) small molecule agonists, calcium flux assay in KISS1R-HEK293 cells (AID 1920064; active means well fitted activation curve with a large enough effect in the repeat runs). The method, boiled down: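 Concentration-response testing used 15 concentrations in triplicate on human KISS1R-expressing HEK293 cells. Calcium-dependent fluorescence (Ex/Em 480/540) was followed kinetically for 3 min after compound transfer.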
Sequence of KiSS-1 receptor (Homo sapiens) (Q969F8 whole entry, looked up): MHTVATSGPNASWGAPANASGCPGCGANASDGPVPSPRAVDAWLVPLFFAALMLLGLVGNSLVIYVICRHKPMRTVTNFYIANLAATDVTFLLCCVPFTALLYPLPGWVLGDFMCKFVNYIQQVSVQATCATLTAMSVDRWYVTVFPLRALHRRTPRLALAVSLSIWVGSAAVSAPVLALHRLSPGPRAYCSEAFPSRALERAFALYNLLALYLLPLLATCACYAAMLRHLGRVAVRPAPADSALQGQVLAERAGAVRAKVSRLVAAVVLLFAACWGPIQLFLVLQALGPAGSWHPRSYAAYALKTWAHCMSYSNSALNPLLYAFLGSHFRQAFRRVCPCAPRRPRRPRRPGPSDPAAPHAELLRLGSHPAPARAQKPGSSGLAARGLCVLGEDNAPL

Experiment [4] in a line: G protein-coupled receptor (GPCR) small molecule agonists, calcium flux assay: HEK293 wild type cell line counter screen (AID 1920065). The method, boiled down: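 Fluorescence intensity signals activation. After overnight (18 h) culture and a 1 h calcium dye load at 37 C, compounds are added by pin tool and the plate read at 480/540 nm for 3 min in 1 s steps.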
Experiment [5] can be described thus: p53 small molecule agonists, cell-based qHTS assay with human liver microsomes (AID 1963577). A digest of the protocol: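 Compounds act here after metabolic activation: human liver microsomes and NADPH, both at 0.5 mg/mL final, were co-added to p53RE-bla cells. Incubation ran 16 h at 37 C, followed by LiveBLAzer detection.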
The nature of experiment [6]: p53 small molecule agonists, cell-based qHTS assay with rat liver microsomes (AID 1963578). A digest of the protocol:
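Read-out is beta-lactamase reporter fluorescence (LiveBLAzer, 2 h, room temperature, dark) in p53RE-bla cells treated 16 h at 37 C with compound, rat liver microsomes and NADPH, both 0.5 mg/mL final.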
For orientation: Quantitative high-throughput screening tests each substance at several concentrations.

Experiment [7] is described as follows: p53 small molecule agonists, cell-based qHTS assay with rat liver microsomes: qHTS cell viability counter screen (AID 1963580). Further: nearly all actives have a fitted effect of over 45% in size. A digest of the protocol:
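Rat liver microsome (0.5 mg/mL final) and NADPH (0.5 mg/mL final) co-incubation with compounds for 16 h at 37 C on HCT-116 p53RE-bla cells; cytotoxicity taken from intracellular ATP luminescence.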

A short description of experiment [8]: p53 small molecule agonists, cell-based qHTS assay: qHTS cell viability counter screen (AID 1963581). Further: nearly all actives have a fitted effect of over 45% in size. A digest of the protocol: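 Luminescence from CellTiter-Glo, reflecting ATP content, serves as the cytotoxicity measure; it is taken after the 2 h reporter substrate step in HCT-116 p53RE-bla cells dosed for 16 h at 37 C.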
Experiment [9] in a line: p53 small molecule agonists, cell-based qHTS assay (AID 1963582; active means well fitted activation curve with a large enough effect in the signal ratio in the repeat runs, not every such curve was filed as active; the % refers to the signal ratio). The method, boiled down: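 After plating, p53RE-bla cells sat 5 h in the incubator; compounds or DMSO vehicle were pinned in; a 16 h incubation at 37 C followed; FRET substrate was added and, 2 h later at RT, fluorescence was measured.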
The target in experiment [10] is 5-hydroxytryptamine receptor 2A (Homo sapiens) (UniProt P28223). The experiment is described as follows: 5-hydroxytryptamine receptor 2A (HTR2A) small molecule agonists, cell-based qHTS assay (AID 1963587). Further: nearly all actives have a fitted effect of over 30% in size. The method, boiled down: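 Kinetic calcium-flux fluorescence (2 min, 1 sec intervals) after compound addition in agonist mode. HTR2A-CHO cells were cultured 18 h, then dye-loaded 1 h at 37 C.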
Sequence of 5-hydroxytryptamine receptor 2A (Homo sapiens) (P28223 whole entry, looked up): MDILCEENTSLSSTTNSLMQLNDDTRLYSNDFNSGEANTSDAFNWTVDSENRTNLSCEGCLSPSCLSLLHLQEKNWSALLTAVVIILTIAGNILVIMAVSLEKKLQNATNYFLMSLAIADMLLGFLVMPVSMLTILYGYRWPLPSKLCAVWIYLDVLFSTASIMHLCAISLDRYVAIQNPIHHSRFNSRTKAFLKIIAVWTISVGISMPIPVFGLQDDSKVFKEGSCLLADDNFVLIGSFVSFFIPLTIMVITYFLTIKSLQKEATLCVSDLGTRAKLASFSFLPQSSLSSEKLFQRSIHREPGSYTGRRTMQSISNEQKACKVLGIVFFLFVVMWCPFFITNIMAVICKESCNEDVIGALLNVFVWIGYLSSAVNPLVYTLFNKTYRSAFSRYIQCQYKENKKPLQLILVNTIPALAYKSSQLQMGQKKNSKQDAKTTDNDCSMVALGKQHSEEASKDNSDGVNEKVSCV

Experiment [11] addresses Muscarinic acetylcholine receptor M1 (Homo sapiens) (UniProt P11229). The experiment is described as follows: Cholinergic receptor muscarinic 1 (CHRM1) small molecule antagonists, cell-based qHTS assay (AID 1963588). Further: nearly all actives have a fitted effect of over 40% in size. Further: potency means the concentration at half of the fitted maximal effect. The method, boiled down: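 Compounds were tested at 15 concentrations in three independent runs. Dye-loaded CHRM1-CHO cells were exposed 5 min at room temperature before stimulation by acetylcholine added at 50nM. Intracellular calcium was read kinetically on FDSS for 3 min.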

For experiment [12] the target is unchanged. Kind of experiment: Cholinergic receptor muscarinic 1 (CHRM1) small molecule agonists, cell-based qHTS assay (AID 1963589). Further: nearly all actives have a fitted effect of over 35% in size. The method, boiled down: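 Fluorescent calcium dye reports M1 activation in stably transfected CHO cells. Compounds, 15 concentrations, added after 1 h dye loading at 37 C; kinetic reading at 1 sec intervals.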
Experiment [13] can be described thus: cAMP Responsive Elements (CRE) small molecule agonists, cell-based qHTS assay (AID 1963590). The method, boiled down:
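Compound exposure lasted 3 h at 37 C/5% CO2 in CRE-bla HEK 293T cells grown in assay medium with 10% dialyzed FBS and 25 mM HEPES. Reporter signal came from LiveBLAzer B/G FRET substrate, 2 h, room temperature.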

Experiment [14] can be described thus: cAMP Responsive Elements (CRE) small molecule antagonists, cell-based qHTS assay (AID 1963591; active means well fitted inhibition curve with a large enough effect in the signal ratio in the repeat runs, not every such curve was filed as active; the % refers to the signal ratio). A digest of the protocol:
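Stimulation used NKH477 at a final 0.25 uM for 3 h in compound-treated CRE-bla HEK293T cells, seeded 18 h beforehand. Reporter activity was measured with LiveBLAzer B/G FRET substrate after 2 h at room temperature.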

Experiment [15] concerns the target D(2) dopamine receptor (Homo sapiens) (UniProt P14416). Kind of experiment: Dopamine D2 receptor (DRD2) small molecule antagonists, cell-based qHTS assay (AID 1963595; active means well fitted inhibition curve with a large enough effect in the signal ratio in the repeat runs, with a control signal flat; the % refers to the signal ratio). The method, boiled down: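 Antagonism was scored as restored cAMP in HEK293-DRD2 cells. These cells were stimulated with 200 nM NKH477 and 12 nM quinpirole for 30 min at room temperature, in the presence of 0.1 mM Ro20-1724.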

A short description of experiment [16]: p53 small molecule agonists, cell-based qHTS assay with human liver microsomes: qHTS cell viability counter screen (AID 1963579). Further: nearly all actives have a fitted effect of over 45% in size. The method, boiled down:
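Cells carrying the p53 response-element beta-lactamase reporter are treated for 16 h at 37 C with test compounds in the presence of human liver microsomes and NADPH (both 0.5 mg/mL final); ATP-based CellTiter-Glo luminescence then reports viability.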

For experiment [17], the target named is 5-hydroxytryptamine receptor 2A (Homo sapiens) (UniProt P28223). Kind of experiment: 5-hydroxytryptamine receptor 2A (HTR2A) small molecule antagonists, cell-based qHTS assay (AID 1963586). Further: nearly all actives have a fitted effect of over 45% in size. A digest of the protocol: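 CHO cells stably expressing human HTR2A were plated for 18 h at 37 C, then loaded with calcium dye for 1 h. Compounds were preincubated 5 min at room temperature before DOI (4 nM solution) was added. Kinetic fluorescence was read for 3 min.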

The target of experiment [18] is Beta-2 adrenergic receptor (Homo sapiens) (UniProt P07550). Kind of experiment: Adrenergic beta2 receptor (ADRB2) small molecule antagonists, cell-based qHTS assay (AID 1963592). Further: series mostly up to about 92 µM; nearly all actives have a fitted effect of over 50% in size. A digest of the protocol: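 Assay format: CHO-ADRB2 cells, 18-20hr seeding at 37C/5% CO2, then compound plus 1nM isoproterenol agonist mix for 0.5hr RT. Homogeneous time-resolved fluorescence cAMP detection after 1hr, expressed as 665/615 nm ratio.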
Sequence of Beta-2 adrenergic receptor (Homo sapiens) (P07550 whole entry, looked up): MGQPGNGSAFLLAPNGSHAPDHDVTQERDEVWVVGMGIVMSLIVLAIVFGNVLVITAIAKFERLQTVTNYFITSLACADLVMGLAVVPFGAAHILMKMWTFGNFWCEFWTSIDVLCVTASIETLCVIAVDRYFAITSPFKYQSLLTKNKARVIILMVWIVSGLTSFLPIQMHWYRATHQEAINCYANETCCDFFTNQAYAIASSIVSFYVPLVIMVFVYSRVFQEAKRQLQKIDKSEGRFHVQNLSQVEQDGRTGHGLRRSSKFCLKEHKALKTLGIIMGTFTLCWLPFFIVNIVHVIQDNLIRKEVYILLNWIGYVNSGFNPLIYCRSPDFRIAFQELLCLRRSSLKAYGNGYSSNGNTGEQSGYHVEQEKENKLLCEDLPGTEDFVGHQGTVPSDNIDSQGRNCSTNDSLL

Experiment [19] concerns the target D(2) dopamine receptor (Homo sapiens) (UniProt P14416). The experiment is described as follows: Dopamine D2 receptor (DRD2) small molecule agonists, cell-based qHTS assay (AID 1963594). Further: nearly all actives have a fitted effect of over 35% in size. The method, boiled down: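 cAMP accumulation in DRD2-HEK293 cells measured by HTRF after 1 h detection; compounds added 10 min before NKH477 (200nM […]) forskolin-analogue stimulation, 30 min at room temperature, with Ro20-1724 present at 0.1 mM final.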

Molecules are shown by their SMILES. Results filed as inconclusive are left out. Activity calls are given as the source filed them. Unless noted, the call rests on the fitted dose curve.

Sequence of D(2) dopamine receptor (Homo sapiens) (P14416 whole entry, looked up): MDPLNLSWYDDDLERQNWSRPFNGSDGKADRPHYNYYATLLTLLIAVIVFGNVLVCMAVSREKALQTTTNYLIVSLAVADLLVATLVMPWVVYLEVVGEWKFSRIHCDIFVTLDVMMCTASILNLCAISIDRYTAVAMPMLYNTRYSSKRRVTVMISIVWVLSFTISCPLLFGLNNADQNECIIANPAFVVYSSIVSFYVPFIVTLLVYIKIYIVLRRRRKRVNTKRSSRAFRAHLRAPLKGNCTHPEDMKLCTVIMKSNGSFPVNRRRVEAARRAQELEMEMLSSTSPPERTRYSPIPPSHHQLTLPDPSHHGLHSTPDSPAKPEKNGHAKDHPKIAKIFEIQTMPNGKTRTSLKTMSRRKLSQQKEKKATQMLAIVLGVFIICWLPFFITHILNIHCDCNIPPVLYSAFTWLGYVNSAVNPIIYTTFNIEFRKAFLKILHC
Sequence of Gonadotropin-releasing hormone receptor (Homo sapiens) (P30968 whole entry, looked up): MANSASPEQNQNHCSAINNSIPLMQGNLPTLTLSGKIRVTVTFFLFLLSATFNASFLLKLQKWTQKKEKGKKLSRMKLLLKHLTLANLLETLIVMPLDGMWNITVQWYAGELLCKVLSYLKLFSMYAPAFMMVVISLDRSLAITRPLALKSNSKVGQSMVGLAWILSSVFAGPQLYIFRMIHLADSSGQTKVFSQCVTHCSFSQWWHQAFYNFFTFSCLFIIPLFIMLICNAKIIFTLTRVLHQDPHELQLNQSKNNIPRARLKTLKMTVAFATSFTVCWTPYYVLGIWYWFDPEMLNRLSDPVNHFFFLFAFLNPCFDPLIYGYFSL
Sequence of Muscarinic acetylcholine receptor M1 (Homo sapiens) (P11229 whole entry, looked up): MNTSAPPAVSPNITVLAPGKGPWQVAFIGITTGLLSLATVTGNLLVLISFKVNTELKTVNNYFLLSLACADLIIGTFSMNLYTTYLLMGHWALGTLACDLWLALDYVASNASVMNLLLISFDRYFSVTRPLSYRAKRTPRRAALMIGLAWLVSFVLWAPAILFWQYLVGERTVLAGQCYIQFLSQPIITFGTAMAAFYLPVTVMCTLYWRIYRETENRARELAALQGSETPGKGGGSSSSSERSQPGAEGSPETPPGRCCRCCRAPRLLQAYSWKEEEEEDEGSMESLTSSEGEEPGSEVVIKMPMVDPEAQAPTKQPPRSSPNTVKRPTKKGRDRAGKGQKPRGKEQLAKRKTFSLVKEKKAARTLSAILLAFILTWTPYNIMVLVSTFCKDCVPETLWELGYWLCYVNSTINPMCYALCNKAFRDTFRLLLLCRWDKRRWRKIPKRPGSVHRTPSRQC

For `NS(=O)(=O)Cc1noc2ccccc12`, the Potency result in experiment [1], in experiment [2], in experiment [5], in [6], in experiment [7] and in [8] was “inactive” in each case. In addition, the Potency result in experiment [9], in [10], in experiment [11], in experiment [12], in experiment [13] and in experiment [14] was “inactive” in each case. In addition, in experiment [15], the Potency result was “inactive”. Also, the outcome in [3] and in experiment [4] was inactive.

As to `COc1ccc(Nc2ccc(OC)cc2)cc1`, in experiment [1], the Potency is 27.8 µM (active). Further, the Potency entry in [2], in experiment [5], in experiment [6], in [16], in experiment [7] and in experiment [17] was “inactive” each time. For the same molecule, the Potency entry in [10], in [11], in [12], in experiment [13], in experiment [14] and in experiment [18] was “inactive” each time. Also, the Potency result in experiment [19] and in experiment [15] was “inactive” each time. Also, the result in [3] and in [4] was inactive.

As for `C=CC(=O)OCCOCC(CC)(COCCOC(=O)C=C)COCCOC(=O)C=C`, the Potency in experiment [1] was 12.7 µM (active). In addition, the Potency result in experiment [2], in [5], in experiment [6], in experiment [7], in experiment [17] and in experiment [10] was “inactive” throughout. In addition, the Potency entry in experiment [11], in experiment [12], in experiment [18] and in [19] was “inactive” each time. Moreover, the result in experiment [3] and in [4] was inactive.

As to `NS(=O)(=O)c1cc(-c2nn[nH]n2)c(NCc2cccs2)cc1Cl`, the Potency entry in experiment [1], in [2], in [5], in experiment [6], in [7] and in experiment [9] was “inactive” each time. Further, the Potency result in experiment [17], in [10], in experiment [11], in experiment [12], in experiment [13] and in experiment [14] was “inactive” throughout. The Potency entry in experiment [18] and in experiment [19] was “inactive” each time. The outcome in experiment [3] and in experiment [4] was inactive.

For `C[N+]12CCC(CC1)C(OC(=O)C(O)(c1ccccc1)c1ccccc1)C2` (configuration not stated), the Potency entry in experiment [1], in [2], in experiment [5], in experiment [16], in experiment [7] and in experiment [9] was “inactive” in each case. Further, the Potency entry in [17], in experiment [10], in experiment [12], in experiment [13], in experiment [14] and in experiment [18] was “inactive” in each case. Also, the Potency entry in experiment [19] and in experiment [15] was “inactive” each time. Also, the outcome in experiment [3] and in experiment [4] was inactive. In experiment [11], the Potency was 0.0013 µM (active).

In the case of `N[C@@H](Cc1cc(I)c(O)c(I)c1)C(=O)O`, the Potency result in experiment [1], in [2], in experiment [5], in experiment [6], in experiment [16] and in [7] was “inactive” in each case. The Potency result in [9], in [17], in experiment [11], in experiment [12], in [13] and in experiment [14] was “inactive” throughout. Besides, the Potency entry in experiment [18] and in experiment [15] was “inactive” throughout. Also, the outcome in experiment [3] and in [4] was inactive.

For the molecule `CC(NC(CCc1ccccc1)C(=O)O)C(=O)N1C(=O)N(C)CC1C(=O)O` (configuration not stated), the Potency entry in experiment [1], in experiment [2], in experiment [5], in experiment [6], in experiment [16] and in experiment [8] was “inactive” each time. Further, the Potency result in [9], in experiment [17], in experiment [10], in [11], in [12] and in experiment [13] was “inactive” each time. Besides, the Potency result in [14], in [18], in experiment [19] and in experiment [15] was “inactive” each time. In addition, the outcome in experiment [3] and in [4] was inactive.

For the origin of these results see PubChem BioAssay (Tox21).
